Bioassay records: PubChem, National Center for Advancing Translational Sciences (NCATS)
Compounds with a hit are over-represented: about 18% of the library has one in this group of screens.
DT40 TDP1 CPT: DT40-hTDP1 cell growth loss with CPT; chicken DT40 Tdp1-/-;hTDP1 cells + 20 nM CPT, ATP luminescence, 48 h; Potency, µM (highest dose often 46.2 µM), most hits filed as inhibitors; 12% of 420,000 active; note: nearly all actives have a fitted effect of over 55% in size
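Chicken DT40 Tdp1-/- cells stably complemented with human TDP1 were seeded at 400 cells/well in medium containing 20 nM camptothecin, exposed to pin-transferred compounds, and grown at 37 °C for at least 48 hr. Viability was read as ATP luminescence.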
DT40 TDP1 no CPT: qHTS for Inhibitors of human tyrosyl-DNA phosphodiesterase 1 (TDP1): qHTS in cells in absence of CPT | DT40 Tdp1-/- hTDP1 cells, no CPT, ATP luminescence, 48 h | Potency, µM (titrated, usually from 46.2 µM), usual class: inhibitors | 15% of 420,000 active; note: nearly all actives have a fitted effect of over 55% in size
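No-CPT arm: Tdp1-/-;hTDP1 DT40 cells (400/well) plus compounds, incubated ≥48 hr at 37 °C. Readout CellTiter-Glo luminescence.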
TDP1 block: inhibitors of human tyrosyl-DNA phosphodiesterase TDP1. Q9NUW8. recombinant TDP1, AlphaScreen DNA substrate cleavage. Potency, µM (doses to about 130 µM), most hits filed as inhibitors. 0.28% of 350,000 active; note: nearly all actives have a fitted effect of over 40% in size
Target sequence (Q9NUW8 whole entry, looked up): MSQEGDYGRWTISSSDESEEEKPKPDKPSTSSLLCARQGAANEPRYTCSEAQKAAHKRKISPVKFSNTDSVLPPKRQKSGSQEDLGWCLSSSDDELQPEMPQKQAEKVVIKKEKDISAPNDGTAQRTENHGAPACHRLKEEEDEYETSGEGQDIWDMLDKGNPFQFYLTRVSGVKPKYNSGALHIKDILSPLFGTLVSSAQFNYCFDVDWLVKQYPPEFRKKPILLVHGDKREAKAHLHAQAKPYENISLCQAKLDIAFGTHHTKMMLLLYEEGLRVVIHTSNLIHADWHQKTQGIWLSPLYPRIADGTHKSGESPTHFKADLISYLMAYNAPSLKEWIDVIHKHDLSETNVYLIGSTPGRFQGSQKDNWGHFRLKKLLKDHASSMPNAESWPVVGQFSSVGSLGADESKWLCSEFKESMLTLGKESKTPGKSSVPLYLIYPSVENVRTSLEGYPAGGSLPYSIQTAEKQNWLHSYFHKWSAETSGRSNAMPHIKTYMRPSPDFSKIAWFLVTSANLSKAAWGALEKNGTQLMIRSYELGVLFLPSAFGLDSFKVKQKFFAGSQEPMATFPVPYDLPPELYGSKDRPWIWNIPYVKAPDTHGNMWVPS
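E. coli-derived human Tdp1, 1 nM final. Cpd preinc 15 min RT; substrate 15 nM final, 5 min RT; AS bead mix 10 ug/ml final, 10 min RT. Signal loss = tyrosine-FITC cleavage. No-enzyme wells = max signal.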
TGFb SMAD3 inh: inhibitors of TGF-b signaling. HepG2 CAGA-GFP TGF-b/SMAD3 reporter, GFP fluorescence, 18 h; TGF-beta stimulated, 500 pg/mL final. Potency, µM (doses to about 46.1 µM), most hits filed as inhibitors. 1.2% of 410,000 active. AID 588855; note: nearly all actives have a fitted effect of over 65% in size
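HEPG2 CAGA-GFP reporter cells (1000/well, DMEM with 1% FBS) received compounds, then recombinant TGF-beta at 500 pg/mL final for 18 hours at 37 degrees C. Per-cell GFP summed per well was normalised to unstimulated and stimulated DMSO controls before curve fitting.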
IL-1B inflam inh: blocks inflammasome-driven IL-1 beta release | AID 743279 | THP-1 LPS/ATP IL-1B secretion, AlphaLISA, 16 h; stronger effect = lower value | 4.7% of 360,000 active | activity change, % at 57.5 µM; in the data active = activity change below about -50%; inconclusive = mostly about -30% to -49%
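THP-1 cells pretreated 1 hr with compounds (up to 57.5 uM final), then stimulated with LPS (250 ng/mL final) plus ATP (1.25 mM final); secreted IL-1B measured by AlphaLISA after 16 hr, decreased signal indicating inhibition.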
HepG2 viability: kills HepG2 cells in TGF-b inhibitor counter-screen; 0.76% of 410,000 active; HepG2 CAGA-GFP viability, ATP luminescence, 18 h; Potency, µM (series often up to 46.1 µM), hits mostly cytotoxic
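HepG2 CAGA-GFP cells (1000/well, DMEM with 1% FBS) received compound, then TGF-beta at 500 pg/mL final, and were incubated 18 hours at 37 degrees C. Viability was read by CellTiter-Glo luminescence. Media-only wells were set as complete cell-killing and DMSO as no toxicity.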
Each line names hits and unclear results; the compound was inactive in the other large screens; ! = not active in a repeat. Unless noted, calls come from the whole dose curve; as a rule, active = well fitted curve in the direction sought with a large enough effect; inconclusive = small, poorly fitted or top-dose-only effect, or another doubt; inactive = no such curve, though single readings can be large; an effect the other way counts as inactive or inconclusive.

N#Cc1nc(Cl)c(Cl)c(NN)c1Cl	IL-1B inflam inh -54
COc1ccc(CCn2c(=S)[nH]c3cc(C(=O)NCc4ccco4)ccc3c2=O)cc1OC	DT40 TDP1 CPT 21µM, DT40 TDP1 no CPT 16µM
COc1ccc(-c2csc3ncnc(N4CCN(S(=O)(=O)c5cccc(C(F)(F)F)c5)CC4)c23)cc1	DT40 TDP1 CPT inconclusive, DT40 TDP1 no CPT inconclusive (no result: TDP1 block)
COc1ccccc1CN1CCNC(=O)C1CC(=O)NC1CCCCCC1 (configuration not stated)	none
CCCCCCN(C(=O)CCCCCN1C(=O)NC(C2CC2)C(C(=O)OCc2ccccc2)=C1C)C(C(=O)NCCCC)c1ccc(OCC(=O)OC)c(C(=O)OC)c1 (configuration not stated)	none (no result: DT40 TDP1 CPT, DT40 TDP1 no CPT, TGFb SMAD3 inh, IL-1B inflam inh, HepG2 viability)
CC(=O)N1CCCc2cc(S(=O)(=O)CCC(=O)N3CCN(c4cccc(C)c4)C(C)C3)ccc21 (configuration not stated)	DT40 TDP1 CPT 21µM, DT40 TDP1 no CPT inconclusive, TGFb SMAD3 inh inconclusive
Cc1cnc(C(=O)OCC(=O)c2ccc(F)cc2)cn1	none
O=C(COc1cccc(NC(=O)c2ccccc2)c1)c1ccccc1	DT40 TDP1 CPT 16µM, DT40 TDP1 no CPT inconclusive
CC1CCCC(NC(=O)CCCCCn2c(=S)[nH]c3ccsc3c2=O)C1C (configuration not stated)	DT40 TDP1 CPT inconclusive, DT40 TDP1 no CPT inconclusive (no result: TDP1 block)
CCc1ccc(S(=O)(=O)c2nnn3c2nc(NCCC(C)C)c2cc(Cl)ccc23)cc1	DT40 TDP1 CPT inconclusive, DT40 TDP1 no CPT 21µM (no result: IL-1B inflam inh)
Cc1ccc(OCc2cc(C(=O)NC(C)Cc3cccc(C)n3)no2)cn1 (configuration not stated)	DT40 TDP1 CPT 13µM, DT40 TDP1 no CPT 7.3µM
CCOC(=O)N1CCC(NC(=O)c2cnn(-c3ccc(F)cc3F)c2C2CCN(C(=O)OC(C)(C)C)CC2)CC1	TGFb SMAD3 inh inconclusive (no result: IL-1B inflam inh)
CC(=O)c1ccc(N2CCN(C(=O)C(=O)c3cn(CC(=O)N4CCCCCC4)c4ccccc34)CC2)cc1	DT40 TDP1 CPT 23µM, DT40 TDP1 no CPT 13µM
CC(=O)Nc1nc(-c2ccccc2)nc(-c2ccccc2OC(C)=O)n1	DT40 TDP1 CPT inconclusive, DT40 TDP1 no CPT 18.4µM, TGFb SMAD3 inh inconclusive, IL-1B inflam inh -50.2
COc1ccc(C2=C/C(=C\c3ccc(OC(C)=O)cc3)C(=O)O2)cc1	none
CCCN(Cc1nnc(-c2ccccc2Cl)o1)C(=O)c1oc2ccccc2c1C	DT40 TDP1 CPT inconclusive, DT40 TDP1 no CPT inconclusive, TGFb SMAD3 inh inconclusive (no result: TDP1 block)
COc1ccc(C(=O)N2[C@@H](C(C)C)COc3cc(Br)ccc3S2(=O)=O)cc1	DT40 TDP1 CPT 18.4µM, DT40 TDP1 no CPT inconclusive, TGFb SMAD3 inh inconclusive (no result: TDP1 block)
CC1C/C(=C/c2cccs2)C(=O)/C(=C/c2cccs2)C1 (configuration not stated)	DT40 TDP1 no CPT inconclusive
CCn1c2ccccc2c2c3ncc4cccn4c3ccc21	DT40 TDP1 CPT 4.11µM, DT40 TDP1 no CPT 6.51µM, TDP1 block inconclusive, IL-1B inflam inh -75.9
COc1ccc(C(=O)Nc2nnc(S(=O)(=O)N3CCOCC3)s2)cc1	none
Cc1cc(C)c2c(n1)sc1c(N3CCN(C)CC3)ncnc12	DT40 TDP1 CPT inconclusive, DT40 TDP1 no CPT 13µM (no result: TDP1 block, IL-1B inflam inh)
C/C(=N\NC(=S)NC1CCCCC1)c1c(F)cccc1F	DT40 TDP1 CPT inconclusive, DT40 TDP1 no CPT inconclusive
O=C(Nc1ccc2c(c1)OCO2)c1c[nH]c(=O)n(-c2ccc(F)cc2)c1=O	TGFb SMAD3 inh inconclusive
COc1cccc(Nc2nc(C(N)Cc3ccccc3)cs2)n1 (configuration not stated)	DT40 TDP1 CPT 13µM, DT40 TDP1 no CPT 16µM, TGFb SMAD3 inh 11µM, IL-1B inflam inh inconclusive (no result: TDP1 block)
COc1ccc(OC)c(-c2ccccc2/C=N/NS(=O)(=O)c2ccc(C)cc2)c1	none (no result: DT40 TDP1 CPT, DT40 TDP1 no CPT, TGFb SMAD3 inh, IL-1B inflam inh, HepG2 viability)
C[C@@H]1CN([C@H](C)CO)C(=O)CCCn2nncc2CO[C@H]1CN(C)C(=O)OCc1ccccc1	none (no result: TDP1 block)
Cc1ccc(N2C(=O)N(CC(=O)NCc3ccccc3Cl)C(=O)C2C)cc1 (configuration not stated)	DT40 TDP1 no CPT inconclusive
